The results in this text go back to PubChem BioAssay (NCI).

The panel holds about 79,000 compounds, 15% with a hit somewhere; the sample as a whole holds those more often. A number with no mark means an inactive call. Rule as the data show it: active = growth inhibition above about 70%; inactive = the rest.

The assay in a line: NCI Yeast Anticancer Drug Screen. Data for the mlh1 rad18 strain (AID 175). As to conditions: S. cerevisiae mlh1 rad18 strain growth inhibition; at 50.0 µM; stronger effect = higher value. How it is done:
Growth inhibition of yeast strains with defined genetic alterations is measured as a screen for potential anti-cancer activity. Selected strains with alterations in DNA damage repair or cell cycle control were exposed to compounds and growth inhibition was measured relative to vehicle treated controls. The strain used in this assay is mlh1 rad18
For the molecule `Nc1nc(C(=O)O)c([N+](=O)[O-])c(=O)[nH]1`, the growth inhibition was -11.8%. Next, `O=C(/C=C/c1cccc([N+](=O)[O-])c1)Nc1cccnc1`: 24.1%; `Cc1cc(Br)c(O)c(-c2cscn2)c1`: 3%. Consider `CCOC(=O)C1C(c2ccc(Cl)cc2Cl)NC(c2ccc(C)cc2)C(C(=O)OC)S1(=O)=O` (stereo not given), for which the growth inhibition was 27.1%. In the case of `CC1(c2ccccc2)CCCCC1OC(N)=O` (stereo not given) it was -5.15%; in that of `Cc1c(Cc2c(C)n(C)n(-c3ccccc3)c2=O)c(=O)n(-c2ccccc2)n1C`, 9.5%; in that of `C=CC(CCCC(C=C)OC(C)=O)OC(C)=O` (stereo not given), 5.5%.

Turning to `CC(=O)N(c1ccccc1)c1cc(Cl)cc[n+]1[O-]`, the growth inhibition was -2.05%. As for `CNCc1cccs1`, the growth inhibition was -10.4%.

Turning to `CC(=O)Nc1ccc2c(c1)Cc1cc(Cl)c(Cl)cc1-2`, the growth inhibition is 37.6%. In the case of `O=C1c2ccccc2C(=O)N1CCCO` it was 8.9%; in that of `ClC1CC2CC1C1COCC21` (stereo not given), -8.9%. Next, `COc1ccc(N=C(N)N=C(N)N)cc1`: 0%; `CC(=O)Nc1ccc(S(=O)(=O)n2c(=O)oc3cc(Br)ccc32)cc1`: 0.65%.

For `Nc1ccncc1CCc1ccccc1`, the growth inhibition is 3.1%. For the molecule `O=C(O)COc1ccc(F)c(F)c1F`, the growth inhibition was -20.1%. Next, `CCCc1cc(=O)oc2c3c(c4c(c12)OC(C)(C)C=C4)OC(C)[C@H](C)[C@@H]3O` (stereo not given in full): 26.1%; `Cc1ccc(S(=O)(=O)NC(=O)C2S(=O)(=O)OCCOS2(=O)=O)cc1`: -16.4%. In the case of `CNc1ccc(C(=O)O)cc1C` it was 0.4%; in that of `COC1/C=C/OC2(C)Oc3c(C)c(O)c4c(O)c(c(/C=N/N5CC(C)N(C(=O)c6ccccc6)C(C)C5)c(O)c4c3C2=O)NC(=O)C(C)=C/C=C/C(C)C(O)C(C)C(O)C(C)C(OC(C)=O)C1C` (stereo not given), 5.45%. `COc1ccc(CCn2cnc3ccccc32)cc1`: the growth inhibition is -18.9%. As to `Cc1ccnc(NS(=O)(=O)c2ccc(N=Cc3ccccc3O)cc2)n1`, the growth inhibition was -0.5%. Next, `CC1(C)N=C(N)N=C(N)N1c1cccc(CO)c1`: 28.2%. Next, `CCOC(=O)N1CCC2C(=C(C)C(C)C3=C2C(=O)c2ccccc2C3=O)C1` (stereo not given): 7.1%; `COc1cc(/C=C2/C(=O)N=C(NC(C)=O)N2C)ccc1OC(C)=O`: -37.1%; `CC(=O)CC(=O)Nc1ccccc1Cl`: 16.4%. `Clc1ccc2c(NCCCCN=Cc3ccccc3)ccnc2c1`: the growth inhibition was -12.7%.

As for `CCCCC(CC)CSC[N+](C)(CC)CC` (stereo not given), the growth inhibition is 20.6%. Next, `COc1cc(O)c2c(c1)Cc1cc(C)cc(O)c1C2=O`: 1.65%; `Nc1nc(SCC(=O)O)[nH]c(=O)c1N`: 2.7%. In the case of `Cc1cc(OCCN(C)C)cc(C)c1Cl` it was 8.8%; in that of `CCCCS(=O)CC(CO)NC(=O)/C=C/c1c(C)[nH]c(=O)[nH]c1=O` (stereo not given), 33.9%. In the case of `CC1CNCC(C)N1C(=O)c1ccccc1` (stereo not given), the growth inhibition was -39.5%. In the case of `COC(=O)c1cc(OC)nc(Cl)n1` it was 1.9%; in that of `C=C(C)COc1ccc2c(c1)CCC1C2CCC2(C)C1CCC2(C)O` (stereo not given), 6.6%; in that of `C[n+]1ccc(Nc2ccc(NC(=O)c3ccc(N)cc3)cc2)cc1`, 17.4%. In the case of `O=C1CSC(c2ccc([N+](=O)[O-])cc2)N1c1nc(-c2ccc3c(c2)CCCC3)cs1` (stereo not given) it was 31.5%. As for `C=C(C)/C=C/S(=O)c1ccccc1` (stereo not given), the growth inhibition is -5.15%. Next, `COc1ccc(C2=CSc3ccccc3N2)cc1`: 11.4%; `CCC1C(C#N)(C#N)C1(C#N)C#N`: 12.2%.
